Screens: PubChem, National Center for Advancing Translational Sciences (NCATS)
TbPYK inhibitor: T. brucei pyruvate kinase inhibition | 410,000 tested, 0.12% active | Q57TT1 | Potency, µM (titrated, usually from 76.8 µM), most hits filed as inhibitors | TbPYK enzyme, Kinase-Glo Plus ATP luminescence, 45 min | AID 624173; further: nearly all actives have a fitted effect of over 50% in size
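Luminescent Kinase-Glo Plus end-point after 45 min room-temperature reaction of T. brucei pyruvate kinase started with 130 uM ADP (final). Buffer TEA 50 mM pH 7.2 with KCl, MgCl2, BSA, Tween-20; titration-based qHTS with fitted concentration-effect curves.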
Shiga toxin inh: inhibitors of Shiga toxin in Vero cells; 290,000 tested, 9.2% active; AID 2315; Vero cells, Shiga toxin protein synthesis inhibition reporter; inhibition, % at 38.7 µM; in the data active means inhibition mostly above about 28%, no sharp cut-off; inactive means mostly below about 43%
FBPA Giardia inh: blocks Giardia fructose-bisphosphate aldolase activity; AID 2451; 290,000 tested, 0.71% active; Potency, µM (highest dose often 59.6 µM), most hits filed as inhibitors; purified Giardia FBPA; further: nearly all actives have a fitted effect of over 55% in size
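Giardia FBPA (40 nM reagent) was preincubated 10 min at RT with compound (up to 57.5 uM final), then substrate plus GAPDH/TPI/NAD/arsenate coupling system with diaphorase/resazurin was added; resorufin fluorescence (525/598 nm) was read after 20 min.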
LmPK inh: blocks Leishmania mexicana pyruvate kinase activity; purified LmPK, Kinase-Glo ATP luminescence, 1 h; Q27686; 290,000 tested, 0.37% active; Potency, µM (doses to about 57.5 µM), most hits filed as inhibitors
Target sequence (Q27686 whole entry, looked up): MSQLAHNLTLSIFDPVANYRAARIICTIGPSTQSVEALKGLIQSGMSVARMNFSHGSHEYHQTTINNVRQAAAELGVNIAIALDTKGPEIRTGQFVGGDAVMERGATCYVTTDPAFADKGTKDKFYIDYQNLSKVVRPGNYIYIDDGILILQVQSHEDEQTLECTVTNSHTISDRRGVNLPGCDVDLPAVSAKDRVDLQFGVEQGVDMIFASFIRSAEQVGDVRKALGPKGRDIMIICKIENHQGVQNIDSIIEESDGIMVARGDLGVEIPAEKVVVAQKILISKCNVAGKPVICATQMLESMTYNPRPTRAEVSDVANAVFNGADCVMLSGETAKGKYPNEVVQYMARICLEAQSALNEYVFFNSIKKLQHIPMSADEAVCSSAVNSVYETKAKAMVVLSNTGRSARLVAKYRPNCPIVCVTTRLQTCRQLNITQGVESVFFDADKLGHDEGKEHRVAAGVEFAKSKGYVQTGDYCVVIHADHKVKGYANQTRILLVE
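qHTS format; LmPK 0.1 nM; substrates PEP 0.5 mM and ADP 0.1 mM. One-hour room-temperature incubation, then coupled luciferase luminescence; 0.5 nM enzyme wells mark activation.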
Sm TGR block: blocks Schistosoma mansoni thioredoxin glutathione reductase. Q962Y6. purified TGR, DTNB reduction, TNB absorbance 405 nm. Potency, µM (series often up to 114 µM), actives largely listed as inhibitors. 360,000 tested, 3% active. AID 485364; further: nearly all actives have a fitted effect of over 60% in size
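TGR 20 nM + NADPH 100 uM (dispensed conc.), cpd preinc 15 min RT; start with NADPH (500 uM addition) then DTNB (15 mM addition). Kinetic TNB absorbance, 405 nm filter. Four-parameter Hill fit across titration.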
CHX counter: counter-screen for Shiga toxin inhibitors: cycloheximide protein synthesis inhibition; cell reporter, cycloheximide protein synthesis inhibition counterscreen; max response, %; 300,000 tested, 12% active; AID 2314; in the data active means max response mostly above about 13%, no sharp cut-off; inactive means mostly below about 14%; further: read at 38.3 µM for the half of the compounds with a filed dose
A number is an active result; n = inactive; u = inconclusive; x = no result shown; [ ] = another dose, or the depositor's remark. The entries come from a sample that favours hits as a whole. Unless noted, the call rests on the fitted dose curve; in most records, active means well fitted curve in the direction sought with a large enough effect; inconclusive means small, poorly fitted or top-dose-only effect, or another doubt; inactive means no such curve, though single readings can be large; an effect the other way counts as inactive or inconclusive.

SMILES	TbPYK inhibitor	Shiga toxin inh	FBPA Giardia inh	LmPK inh	Sm TGR block	CHX counter
Nc1ncnc2c1ncn2[C@@H]1O[C@H](C(=O)N(CCC2=CCCCC2)CC2CC2)[C@@H](O)[C@H]1O	n	x	x	x	x	x
O=c1cc(-c2cccs2)oc2ccc(Cl)cc12	n	59	n	n	n	37
CCOC(=O)N/N=C/C=C/c1ccccc1	n	60	n	n	n	61
Cn1cccc1C(=O)N1CCC2(CC1)CCN(c1ccncc1)CC2	n	x	n	x	x	x
O=C(Nc1nc(-c2ccccc2)ns1)c1cccs1	n	68	n	n	n	28
Cc1ccccc1-c1noc(N)c1C#N	n	n	n	n	n	n
CCCCCc1c(O)c2ccccc2[nH]c1=O	n	n	n	n	n	n
Cc1ccccc1CSc1cn(CC(=O)N2CCCCCC2)c2ccccc12	n	x	x	x	n	x
O=C(Oc1ccccc1)c1cc2ccccc2o1	n	n	n	n	n	n
O=C(COC(=O)c1ccco1)c1ccc2ccccc2c1	n	n	n	n	n	55.9
Oc1ccc(C=NNc2ccccn2)c(O)c1	n	x	x	x	x	x
CCOC(=O)Cc1cc(=O)[nH]c(Nc2nc3ccccc3o2)n1	n	77	n	n	n	n
O=C(N/N=C/c1ccc(O)cc1)Nc1cccc2nsnc12	n	94	n	n	n	40
COCCn1c(C)cc(O)c(C(c2ccccc2F)N2CCN(c3ccccc3)CC2)c1=O (stereo not drawn)	n	x	x	x	4.47µM	x
CCN(CC)CCN(C(=O)c1ccc2c(c1)CCCC2)c1nc2ccc(C)cc2s1	n	n	n	n	n	20
O=C(CCCCC(=O)Nc1ccccc1Cl)Nc1ccccc1Cl	n	n	n	n	n	n
CCN(CCCNC(=O)c1ccc(Sc2ccc(Cl)cc2)c(NC(C)=O)c1)c1cccc(C)c1	n	x	x	x	n	x
CCc1ccc(-c2nc(CS(=O)CC(=O)NCCCN3CCC(C)CC3)c(C)o2)cc1 (stereo not drawn)	n	n	n	n	n	19
COc1ccccc1NCC(=O)c1ccc(C)c(C)c1	n	x	n	n	n	16
COCc1cc(=O)n2[nH]c(-c3cccc(Br)c3)cc2n1	n	n	n	n	n	27.3
O=C(Nc1nc2nccc(-c3ccccc3)n2n1)c1ccc(F)cc1	n	n	n	n	n	n
COc1ccccc1NC(=O)COc1ccc(Br)cc1CO	n	n	n	n	n	n
CC(=S)/C=C1\Sc2ccccc2N1C	u	n	n	n	n	n
O=C(Nc1oc2ccccc2c(=O)c1-c1ccc(Cl)cc1)c1ccco1	n	n	n	n	n	21.7
O=C(Cn1c2ncccc2c(=O)n1-c1ccccc1)Nc1ccc(F)c(F)c1	n	x	x	x	n	x
SMILES	TbPYK inhibitor	Shiga toxin inh	FBPA Giardia inh	LmPK inh	Sm TGR block	CHX counter
O=S(=O)(c1ccc(NC(=S)Nc2ccccc2)cc1)N1CCOCC1	n	n	n	n	44.7µM	n
CN(C)c1ccc(C2CC(c3c(O)n(C4CCCCC4)c(=O)[nH]c3=O)=Nc3ccccc3S2)cc1 (stereo not drawn)	n	x	x	x	n	x
COc1ccc(-c2noc3c2-c2nc(-c4cccc(C)c4)sc2CC3)cc1	n	n	n	n	n	n
O=C(CSCc1ccc(F)cc1)NCc1ccco1	n	n	n	n	u	21
O=c1c(C=NCc2ccccc2)c(NCc2ccccc2)nc2ccccn12	n	80	n	n	n	n
Cc1cccc(Nc2nc(N)nc(-c3oc4ccccc4c3C)n2)c1	n	89.1	n	n	n	53.3
CN(CC(=O)Nc1cccc(F)c1)C(=O)CCCNC(=O)c1ccc(Cl)cc1	n	x	x	x	n	x
CCOC(=O)c1sc(NC(=O)c2ccccc2)cc1C	n	121.8	n	u	n	69.6
Cc1ccc2c(c1)Cc1nc3ccccc3nc1-2	u	n	n	17.8µM	n	n
CC(=O)c1ccc(N2CC(C)(C)C2=O)cc1	n	n	n	n	n	n
CCCCN(CCCC)S(=O)(=O)c1ccc(C(=O)Nc2nnc(COC)o2)cc1	n	n	n	n	n	n
CC1=C(C(=O)Nc2ccc(C)cc2C)C(c2cc(Br)ccc2F)n2ncc(C(=O)Nc3ccc(C)cc3)c2N1 (stereo not drawn)	n	x	x	x	n	x
Cc1c(C(=O)NN2CCCCC2)nn(-c2ccc(Cl)cc2Cl)c1-c1ccc(Cl)cc1	n	x	x	x	x	x
COc1ccc(NC(C)C(=O)N/N=C/c2ccccc2OCc2ccc(Br)cc2)cc1 (stereo not drawn)	n	144.5	n	n	n	34.7
COc1ccccc1C1/C(=C(/O)c2ccc(C)cc2)C(=O)C(=O)N1CCN1CCOCC1 (stereo not drawn)	n	n	n	n	n	n
COc1cccc2sc(N3CCN(C(=O)CCS(=O)(=O)c4ccc(F)cc4)CC3)nc12	n	x	x	x	n	x
O=C(O)/C=C/C(=O)Nc1ccc(OC(F)(F)F)cc1	n	n	n	n	n	n
Cc1ccccc1Cn1cnc2nc3c(cc2c1=O)CC(C)CC3 (stereo not drawn)	n	x	x	x	n	x
COc1cc(OC)c(C2CC(=O)N3CN(c4ccccc4C)CSC3=C2C#N)cc1OC (stereo not drawn)	x	n	4.5µM	n	32µM	n
O=C(Cn1cnc2ccccc2c1=O)c1ccccc1	n	78	n	n	n	39
COc1cccc(/C=C/C(=O)Nc2ccc(N3CCOCC3)cc2)c1OC	n	n	n	n	n	18.3
COc1ccc(OCCN2C(=O)c3cccc(N)c3C2=O)cc1	n	74	n	n	n	32
COc1ccc(CCNC(=O)CSc2nn(-c3ccccc3)c(=S)s2)cc1	n	n	n	n	n	n
